Here are results for 40 molecules from PubChem BioAssay (EPA / NIEHS).

The source made the active and inactive calls. The calls were made as follows: active = hit-call score of the fitted dose curve at least 0.9, where 1 is the maximum; inactive = score below 0.9.

The experiment can be described thus: ATG_DR4_LXR_CIS: Attagene CIS-FACTORIAL HepG2 Assay for human Liver X Receptor (LXR), DR4 submotif (AID 2282929). As to conditions: HepG2 Attagene DR4 cis-reporter, mRNA transcription; actives raise or lower the signal. The method, then:
ATG_CIS is a cell-based, multiplexed-readout assay that uses HepG2, a human liver cell line, with measurements taken at 24 hours after chemical dosing in a 24-well plate.ATG_DR4_LXR_CIS is one of 52 assay component(s) measured or calculated from the ATG_CIS assay. It is designed to make measurements of mRNA induction, a form of inducible reporter, as detected with fluorescence intensity signals by Reverse transcription polymerase chain reaction (RT-PCR) and Capillary electrophoresis technology.Data from the assay component ATG_DR4_LXR_CIS was analyzed into 1 assay endpoint. This assay endpoint, ATG_DR4_LXR_CIS, was analyzed with bidirectional fitting relative to DMSO as the negative control and baseline of activity. Using a type of inducible reporter, measures of mRNA for gain or loss-of-signal activity can be used to understand the reporter gene at the transcription factor-level as they relate to the gene NR1H2 and NR1H3. Furthermore, this assay endpoint can be referred to as a primary readout, because this assay has produced multiple assay endpoints where this one serves a reporter gene function. To generalize the intended target to other relatable targets, this assay endpoint is annotated to the nuclear receptor intended target family, where the subfamily is non-steroidal.
Human liver HepG2 cells are transiently transfected with multiple reporter transcription units (MRTUs) in 6-well plates using FuGene 6 reagent (Roche; 3 ml FuGene/1 mg DNA). The MRTU constructs are regulated by a cis-regulating element (promoter). […] A major difference between the CIS and TRANS system is that in CIS activities of endogenous TFs are measured, whereas the TRANS assay evaluates changes in activities of exogenous, chimeric NR-Gal4 proteins. […] At the end of 24 hour incubation, total RNA was isolated using TriZol reagent (Invitrogen). The isolated RNA is then reverse-transcribed using oligo(dT) primer and Mo-MLV reverse transcriptase (Invitrogen) with DNAse I (Ambion) treatment for 30 min. The one-tenth of the produced cDNA was amplified by PCR using Taq DNA polymerase (Invitrogen) and two reporter sequence-specific primers. The PCR products were fluorescently labeled by primer extension with 6-arboxyfluorescein (6-FAM) 5'-labeled reporter sequence-specific primer (2 min at 95 C, 20 s at 68 C and 10 min at 72 C) and these products were digested with 5U of HpaI (New England Biolabs) for 2h at 37 C. The fragments were purified using Qiaquick PCR columns (Qiagen), analyzed on an ABI 3130xL genetic analyzer (Applied Biosystems) with peak positions identified by using a set of X-rhodamine (ROX)-labeled MapMarker1000 molecular weight standards (BioVentures). The raw capillary electrophoresis data was processed using Attagraph software (Attagene).
In the case of `C=C(C)C1CC=C(C)CC1` (stereo not given), the call was inactive. Turning to `CCCC=C(C=O)CC`, the result was inactive. In the case of `C[Si]1(C)O[Si](C)(C)O[Si](C)(C)O[Si](C)(C)O[Si](C)(C)O1`, the AC50 is 36.2 µM (active).

Take `CC(=O)OC1CCCCC1`: the outcome was inactive. Turning to `CCCCCCCCCCCCc1ccc(O)cc1`, the outcome was inactive. As to `C=CCCCCCCCCOC(C)=O`, the molecule was classed as inactive. For the molecule `O=C(O)CC(C(=O)O)S(=O)(=O)O` (stereo not given), the call was inactive.

As to `CC(=O)OCC=C(C)C`, the outcome was inactive. As for `C=C(C)C1CC=C(C)C(OC(C)=O)C1` (stereo not given), the molecule was classed as inactive. For `CCCCOCCOC(=O)COc1ccc(Cl)cc1Cl`, the call was inactive. Take `CCN1CN(CC)CN(CC)C1`: the AC50 was 139 µM (active). In the case of `CCCCCCCCCCCC(C)=O`, the AC50 was 136 µM (active). `CCC(C)C(=O)OC` (stereo not given): the result was inactive.

With `Nc1ccnc(=O)[nH]1`, the call was inactive.

Turning to `c1ccc2sc(SSN3CCOCC3)nc2c1`, the AC50 was 100 µM (active). For `CCOC(=O)C1=NOC(c2ccccc2)(c2ccccc2)C1`, the call was inactive. Regarding `C=CCCCCCCCCC=O`, the outcome was inactive. As to `CCCCC1C(=O)N(c2ccccc2)N(c2ccccc2)C1=O`, the call was inactive. For `Oc1c(Cl)cc(Cl)c(Cl)c1Cl`, the molecule was classed as inactive.

Regarding `Cc1c(C(=O)c2c[nH]n(C)c2=O)ccc(S(C)(=O)=O)c1C1=NOCC1`, the outcome was inactive. Turning to `CCCCCCCCCCCC(=O)N(C)CC(=O)O`, the concentration at half-maximal activity (AC50) is 97.5 µM (active). As for `O=C(OCCc1ccccc1)c1ccccc1`, the call was inactive.

On to `CCc1cccc(C)c1N(C(=O)CS(=O)(=O)O)C(C)COC` (stereo not given), for which the molecule was classed as inactive. The same measure, in the same setting: for `NC(=O)Nc1ccccc1` the value was “inactive”; for `CCCCCCCO`, “inactive”; for `C=C(C)[C@@H]1CC=C(C)CC1`, “inactive”. With `CC(C=O)c1ccccc1` (stereo not given), the result was inactive. For the molecule `CCOC(=O)[C@H](O)[C@@H](O)C(=O)OCC`, the molecule was classed as inactive. For `CC(=O)CC(=O)Nc1ccccc1C`, the result was inactive. For the molecule `CCCCC(C=O)CC` (stereo not given), the outcome was inactive. In the case of `CCCCC/C=C\C/C=C\CCCCCCCC(=O)O`, the AC50 is 76.9 µM (active). As for `O=C(OCc1ccccc1)c1ccc(O)cc1`, the call was inactive. Consider `CC1=CP(=O)(c2ccccc2)CC1` (stereo not given), for which the call was inactive. Same read-out and setting: then `CCCCCCCCCCCCC`, with “inactive”; and `COc1nccnc1CC(C)C`, with “inactive”; and `CCC(C)N` (stereo not given), with “inactive”. As to `CC(=O)OC/C=C(/C)CCC=C(C)C`, the outcome was inactive. Take `Cn1ccnc1`: the outcome was inactive.

Consider `C=C1C[C@H]2[C@@H]3C=C(C)C4=CC(=O)CC[C@]4(C)[C@H]3CC[C@]2(C)[C@@]1(OC(C)=O)C(C)=O`, for which the half-maximal activity concentration (AC50) is 99.7 µM (active).

In the case of `Cn1cccc1`, the call was inactive.

For orientation: AC50 means the concentration at which the activity in the assay is half-maximal.
